Test results taken from PubChem BioAssay (EPA / NIEHS).
Values joined by “and” are separate entries in the source; they are usually repeats but may differ in a detail not shown here. Identical values can stand only once. Inconclusive results are not listed. Active and inactive are the calls of the source. Rule for the calls, unless noted: active = hit-call score of the fitted dose curve at least 0.9, where 1 is the maximum; inconclusive = response in the unintended direction; inactive = score below 0.9.

Experiments:
[1] = molecular target: Cellular tumor antigen p53 (Homo sapiens) (UniProt P04637); assay: TOX21_p53_BLA_p2_ratio: Tox21 HCT-116 p53 Agonism Beta-lactamase Assay, Ratio, Phase 2 (AID 2283592)
Cellular tumor antigen p53 (Homo sapiens), sequence (P04637 whole entry, looked up): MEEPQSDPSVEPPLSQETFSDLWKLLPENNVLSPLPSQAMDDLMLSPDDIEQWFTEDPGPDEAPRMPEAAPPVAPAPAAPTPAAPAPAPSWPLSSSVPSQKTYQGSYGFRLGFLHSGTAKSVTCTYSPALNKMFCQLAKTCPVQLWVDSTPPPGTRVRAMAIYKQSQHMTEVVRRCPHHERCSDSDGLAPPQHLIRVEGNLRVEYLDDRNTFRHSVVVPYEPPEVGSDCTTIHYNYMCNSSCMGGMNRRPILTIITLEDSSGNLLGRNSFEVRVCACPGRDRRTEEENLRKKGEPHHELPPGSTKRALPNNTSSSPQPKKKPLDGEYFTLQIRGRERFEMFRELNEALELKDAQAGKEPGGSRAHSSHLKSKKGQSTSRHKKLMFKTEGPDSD
How it was run: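 An inducible beta-lactamase reporter in HCT116 cells signals p53 pathway activation. After 16 h chemical exposure at 37C, cells load CCF4-AM substrate for 2 h at room temperature; activity is the cleaved/uncleaved emission ratio relative to DMSO.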

[2] = TOX21_p53_BLA_p3_viability: Viability Assessment in the Tox21 HCT-116 p53 Agonism Beta-lactamase Assay, Phase 3 (AID 2283593);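 note: cells exposed to compound for 16 h before reading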
How it was run: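 HCT116 cells, 4000/well, dosed 5 h after plating by pin transfer (217-fold dilution from DMSO stock) and incubated 16 h at 37C, 5% CO2. Viability read as ATP luminescence with CellTiter-Glo after 30 min at room temperature.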

[3] = molecular target: Cellular tumor antigen p53 (Homo sapiens) (UniProt P04637); assay: TOX21_p53_BLA_p3_ratio: Tox21 HCT-116 p53 Agonism Beta-lactamase Assay, Ratio, Phase 3 (AID 2283596)
How it was run: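 HCT116 p53-bla cells (4000/well) given compound in DMSO (217-fold dilution) after 5 h, incubated 16 h at 37C. CCF4-AM substrate 2 h at room temperature; 460/530 nm emission ratio, gain fitted against DMSO.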

[4] = TOX21_p53_BLA_p4_viability: Viability Assessment in the Tox21 HCT-116 p53 Agonism Beta-lactamase Assay, Phase 4 (AID 2283597);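 note: hits lower the luminescence signal meaning cytotoxicity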
How it was run: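 Compound exposure of HCT116 cells lasts 16 h at 37C, 5% CO2, with DMSO stocks diluted 217-fold. Cellular ATP is then quantified by CellTiter-Glo luminescence after 30 min at room temperature.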

[5] = TOX21_p53_BLA_p5_viability: Viability Assessment in the Tox21 HCT-116 p53 Agonism Beta-lactamase Assay, Phase 5 (AID 2283600)
How it was run: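 Counter-readout for cytotoxicity: ATP-dependent luminescence from CellTiter-Glo, read in the beta-lactamase wells after 30 min at RT, following a 16 h compound exposure at 37C.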

[6] = molecular target: Cellular tumor antigen p53 (Homo sapiens) (UniProt P04637); assay: TOX21_p53_BLA_p4_ratio: Tox21 HCT-116 p53 Agonism Beta-lactamase Assay, Ratio, Phase 4 (AID 2283601)
How it was run: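 HCT-116 p53 beta-lactamase reporter cells (4000/well) preincubated 5 h, then compound (217-fold dilution of DMSO stock) for 16 h at 37C. CCF4-AM substrate added 2 h at room temperature; 460/530 nm emission ratio fitted upward versus DMSO.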

[7] = molecular target: Cellular tumor antigen p53 (Homo sapiens) (UniProt P04637); assay: TOX21_p53_BLA_p5_ratio: Tox21 HCT-116 p53 Agonism Beta-lactamase Assay, Ratio, Phase 5 (AID 2283599)
How it was run: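 HCT-116 p53-bla cells (4000/well) plated 5 h, dosed with compound (217-fold DMSO dilution) for 16 h at 37 C; CCF4-AM substrate 2 h at room temperature. Activity is the 460/530 nm emission ratio (405 nm excitation), fitted in gain-of-signal direction versus DMSO.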

PGR (gene 5241) [8] = molecular target: PGR (gene 5241) (UniProt P06401); assay: TOX21_PR_BLA_Followup_Agonist_ratio: Tox21 HEK293 Progesterone Receptor (PR) Agonism Beta-lactamase Follow-Up Assay, Ratio (AID 2283933)
PGR (gene 5241), sequence (P06401 whole entry, looked up): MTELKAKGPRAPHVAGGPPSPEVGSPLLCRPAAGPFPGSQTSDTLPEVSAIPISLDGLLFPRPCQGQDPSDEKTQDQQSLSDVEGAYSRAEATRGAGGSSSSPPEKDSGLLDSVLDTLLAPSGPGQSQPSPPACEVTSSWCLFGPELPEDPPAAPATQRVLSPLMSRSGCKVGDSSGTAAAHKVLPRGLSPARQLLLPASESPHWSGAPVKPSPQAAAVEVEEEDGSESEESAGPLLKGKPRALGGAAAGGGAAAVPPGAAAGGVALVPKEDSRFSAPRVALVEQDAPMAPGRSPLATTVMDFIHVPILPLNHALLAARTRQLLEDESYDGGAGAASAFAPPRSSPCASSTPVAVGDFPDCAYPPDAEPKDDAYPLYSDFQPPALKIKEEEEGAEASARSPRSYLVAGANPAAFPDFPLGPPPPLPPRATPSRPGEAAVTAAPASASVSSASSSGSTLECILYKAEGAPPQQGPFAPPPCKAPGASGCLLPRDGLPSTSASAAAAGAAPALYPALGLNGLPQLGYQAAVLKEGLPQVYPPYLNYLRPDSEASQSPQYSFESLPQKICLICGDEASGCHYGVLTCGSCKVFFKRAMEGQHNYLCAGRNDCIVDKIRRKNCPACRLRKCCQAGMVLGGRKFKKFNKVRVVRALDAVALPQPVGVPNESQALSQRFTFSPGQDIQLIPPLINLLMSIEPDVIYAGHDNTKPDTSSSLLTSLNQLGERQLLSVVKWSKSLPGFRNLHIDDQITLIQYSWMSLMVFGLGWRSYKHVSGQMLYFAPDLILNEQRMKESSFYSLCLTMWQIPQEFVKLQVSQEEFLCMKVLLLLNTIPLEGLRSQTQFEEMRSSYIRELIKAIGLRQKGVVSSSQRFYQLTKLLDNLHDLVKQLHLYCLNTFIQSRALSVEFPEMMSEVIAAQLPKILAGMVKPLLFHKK
How it was run: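 HEK293T PR-UAS-bla, 2% CS-FBS; 6 hr preincubation, cpd/DMSO pinned, 16 hr 37C/5% CO2; LiveBLAzer B/G 2 hr RT; FRET ch2/ch1 ratio, agonist direction vs DMSO. Viability by CellTiter-Glo in same wells.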

PGR (gene 5241) [9] = molecular target: PGR (gene 5241) (UniProt P06401); assay: TOX21_PR_BLA_Followup_Antagonist_ratio: Tox21 HEK293 Progesterone Receptor (PR) Antagonism Beta-lactamase Follow-Up Assay, Ratio (AID 2283934)
How it was run: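 HEK293T PR-UAS-bla, 2% CS-FBS; 6 hr plating, then cpd + R5020 (1 nM final), 16 hr 37C/5% CO2. B/G FRET substrate 2 h RT. Ratio ch2/ch1 vs DMSO; CellTiter-Glo viability multiplexed, autofluorescence checked.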

[10] = TOX21_PR_BLA_Followup_Agonist_viability: Viability Assessment in the Tox21 HEK293 Progesterone Receptor (PR) Agonism Beta-lactamase Follow-Up Assay (AID 2283935);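 note: cells exposed to compound for 16 hr at 37 °C; signal loss means lower viability so actives are cytotoxic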
How it was run: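 HEK293T PR-UAS-bla, 3,000 cells/well, 2% CS-FBS; 6 hr pre-incubation; cpd in DMSO, 16 hr 37C; LiveBLAzer 2 hr RT, then CellTiter-Glo 30 min RT, luminescence. Decrease = lost viability.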

[11] = TOX21_PR_BLA_Followup_Antagonist_viability: Viability Assessment in the Tox21 HEK293 Progesterone Receptor (PR) Antagonism Beta-lactamase Follow-Up Assay (AID 2283936);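 note: hits lower the luminescence signal meaning cytotoxicity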
How it was run: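 PR-UAS-bla HEK293T cells (3,000/well, 2% charcoal-stripped FBS) given compound plus R5020 agonist, 16 h at 37C. CellTiter-Glo added after bla read, 30 min at room temperature; luminescence loss indicates cytotoxicity.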

PGR (gene 5241) [12] = molecular target: PGR (gene 5241) (UniProt P06401); assay: TOX21_PR_LUC_Followup_Agonist: Tox21 HEK293 Progesterone Receptor (PR) Agonism Luciferase Follow-Up Assay (AID 2283937; active = hit-call score of the fitted dose curve at least 0.9, where 1 is the maximum; inactive = score below 0.9)
How it was run: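 Cells: HEK293-PR-A-luc, 3,000/well, 10% charcoal-stripped FBS assay medium. Compound added after 5 h; 16 h, 37C, 0% CO2. ONE-Glo luciferase, luminescence. Positive fit vs DMSO.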

PGR (gene 5241) [13] = molecular target: PGR (gene 5241) (UniProt P06401); assay: TOX21_PR_LUC_Followup_Antagonist: Tox21 HEK293 Progesterone Receptor (PR) Antagonism Luciferase Follow-Up Assay (AID 2283938);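 note: curve fitted upward as signal gain over DMSO baseline despite antagonist label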
How it was run: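 A follow-up to the PR bla screen using HEK293-PR-A-luc cells, multiplexed with cell viability to flag cytotoxicity. Reporter luminescence after 16 h compound exposure was analysed relative to DMSO.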

[14] = TOX21_PR_LUC_Followup_Agonist_viability: Viability Assessment in the Tox21 HEK293 Progesterone Receptor (PR) Agonism Luciferase Follow-Up Assay (AID 2283941);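 note: loss of signal means cytotoxicity so actives lower viability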
How it was run: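 Cells were kept 5 days in charcoal-stripped serum medium before plating HEK293-PR-A-luc at 3,000 cells/well. After 5 h they received DMSO-dissolved compound and incubated 16 h at 37C. Viability was taken from CellTiter-Glo ATP luminescence.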

Structure (SMILES)	outcome [1]	outcome [2]	outcome [3]	AC50 [4]	outcome [5]	outcome [6]	AC50 [2]	outcome [4]	outcome [7]	outcome (PGR (gene 5241) [8])	outcome (PGR (gene 5241) [9])	outcome [10]	outcome [11]	outcome (PGR (gene 5241) [12])	outcome (PGR (gene 5241) [13])	outcome [14]
CC1N=C(N)OC1c1ccccc1 (stereo not given)	inactive	inactive	inactive	26 µM (active)	inactive	inactive										
ClC1=C(Cl)C2(Cl)C(CBr)CC1(Cl)C2(Cl)Cl (stereo not given)	inactive		inactive			inactive	63.4 µM (active) and 20.2 µM (active)	inactive	inactive							
O=C1C(Cl)C(CCl)CN1c1cccc(C(F)(F)F)c1 (stereo not given)	inactive	inactive	inactive			inactive		inactive	inactive	inactive	inactive	inactive	inactive	inactive	inactive	inactive
